Test results from PubChem BioAssay (EPA / NIEHS).
Calls of active or inactive are those of the source. How the source made its calls: active means hit-call score of the fitted dose curve at least 0.9, where 1 is the maximum; inactive means score below 0.9.

Tested on: not listed separately
Assay: ATG_BRE_CIS: Attagene CIS-FACTORIAL HepG2 Assay for human Bone Morphogenetic Protein (BMP) Response Element (BRE) (AID 2282933)
Settings: HepG2 BMP response element reporter, Attagene transcription factor profiling; actives raise or lower the signal
Procedure, shortened: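 Multiplexed cis-reporter assay, HepG2, 24 h exposure. mRNA from reporter units quantified via RT-PCR/CE; DMSO baseline; bidirectional curve fit.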

Row | SMILES | outcome | AC50
1 | CC(C)CCCCCCCOC(=O)CCCCC(=O)OCCCCCCCC(C)C | inactive | –
2 | CC(C)=CCCC(C)=CC=O | – | 139 µM (active)
3 | CCC(C)(C)C(=O)O[C@H]1C[C@@H](C)C=C2C=C[C@H](C)[C@H](CC[C@@H]3C[C@@H](O)CC(=O)O3)[C@H]21 | inactive | –
4 | CC(C)(O)c1coc(S(=O)(=O)NC(=O)Nc2c3c(cc4c2CCC4)CCC3)c1 | inactive | –
5 | O=c1n(CC2CO2)c(=O)n(CC2CO2)c(=O)n1CC1CO1 (centres undefined) | inactive | –
6 | CCCCCCCCCCCCCCCO | inactive | –
7 | CC(C)CCCCCCOC(=O)c1ccc(C(=O)OCCCCCCC(C)C)c(C(=O)OCCCCCCC(C)C)c1 | inactive | –
8 | Cc1c(-c2cccnc2)c2ccccc2n1CCCCC(=O)O | inactive | –
9 | CCCCC(CC)COC(=O)c1ccc(C(=O)OCC(CC)CCCC)cc1 (centres undefined) | inactive | –
10 | CCCCCCCCO | inactive | –

Target: Retinoic acid receptor alpha (Homo sapiens) (UniProt P10276)
Sequence (P10276 whole entry, looked up): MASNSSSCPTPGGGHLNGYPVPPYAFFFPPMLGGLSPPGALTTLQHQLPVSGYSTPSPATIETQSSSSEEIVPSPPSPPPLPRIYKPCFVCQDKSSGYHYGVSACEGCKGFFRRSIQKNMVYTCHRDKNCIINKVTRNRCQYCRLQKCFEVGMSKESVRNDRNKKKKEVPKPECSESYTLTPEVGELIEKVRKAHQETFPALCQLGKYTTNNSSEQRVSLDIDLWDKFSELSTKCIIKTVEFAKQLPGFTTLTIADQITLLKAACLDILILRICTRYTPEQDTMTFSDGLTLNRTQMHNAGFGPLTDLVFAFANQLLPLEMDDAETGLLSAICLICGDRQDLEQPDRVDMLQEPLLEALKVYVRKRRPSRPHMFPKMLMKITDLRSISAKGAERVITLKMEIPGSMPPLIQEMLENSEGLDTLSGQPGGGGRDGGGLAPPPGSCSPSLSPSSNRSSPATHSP
Assay: ATG_DR5_RAR_CIS: Attagene CIS-FACTORIAL HepG2 Assay for human Retinoic Acid Receptor Alpha (RARE), DR5 submotif (AID 2282934);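 on AC50: reporter responds to endogenous RAR alpha beta and gamma in HepG2 not RARA alone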
Settings: HepG2 Attagene cis-factorial RARE DR5 reporter, mRNA; actives raise or lower the signal
Procedure, shortened: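 HepG2 cells transiently transfected with multiplexed reporter units under cis (DR5 RARE) promoters, so endogenous transcription factor activity is measured. After 24 h compound exposure, reporter mRNA is quantified by RT-PCR with fluorescent labelling and capillary electrophoresis; bidirectional fitting versus DMSO.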

Row | SMILES | outcome | AC50
11 | Cc1[nH]cnc1C[C@H]1CCc2c(C)c3ccccc3n2C1=O | inactive | –
12 | CC(C)CCCCCCCOC(=O)CCCCC(=O)OCCCCCCCC(C)C | – | 18 µM (active)
13 | O=P(OC(CCl)CCl)(OC(CCl)CCl)OC(CCl)CCl | inactive | –
14 | CN(C)c1ccc(Cc2ccc(N(C)C)cc2)cc1 | inactive | –
15 | CC(C)=CCCC(C)=CC=O | inactive | –
16 | COC(=O)c1ccccc1O | inactive | –
17 | O=C1CCC(N2C(=O)c3ccccc3C2=O)C(=O)N1 (centres undefined) | inactive | –
18 | CC(C)CC(C)(O)C#CC(C)(O)CC(C)C (centres undefined) | inactive | –
19 | CCC(C)(C)C(=O)O[C@H]1C[C@@H](C)C=C2C=C[C@H](C)[C@H](CC[C@@H]3C[C@@H](O)CC(=O)O3)[C@H]21 | inactive | –
20 | CC(C)(O)c1coc(S(=O)(=O)NC(=O)Nc2c3c(cc4c2CCC4)CCC3)c1 | inactive | –
21 | O=C(OC[C@H]1O[C@@H](OC(=O)c2cc(O)c(O)c(OC(=O)c3cc(O)c(O)c(O)c3)c2)[C@H](OC(=O)c2cc(O)c(O)c(OC(=O)c3cc(O)c(O)c(O)c3)c2)[C@@H](OC(=O)c2cc(O)c(O)c(OC(=O)c3cc(O)c(O)c(O)c3)c2)[C@@H]1OC(=O)c1cc(O)c(O)c(OC(=O)c2cc(O)c(O)c(O)c2)c1)c1cc(O)c(O)c(OC(=O)c2cc(O)c(O)c(O)c2)c1 | inactive | –
22 | Cn1cnc([N+](=O)[O-])c1Sc1ncnc2nc[nH]c12 | inactive | –
23 | O=C(O)CC(O)C(=O)O (centres undefined) | inactive | –
24 | O=c1n(CC2CO2)c(=O)n(CC2CO2)c(=O)n1CC1CO1 (centres undefined) | inactive | –
25 | COCCOc1cc2cc(C(=O)NC3CCN(C(C)C)CC3)n(CC(=O)Nc3ccc(Cl)cn3)c2cn1 | – | 50.4 µM (active)
26 | CCOC(=O)CC(CC(=O)OCC)(OC(C)=O)C(=O)OCC | inactive | –
27 | Cc1ccc(C)c(O)c1 | inactive | –
28 | CCCCCCCCCCCCCCCO | inactive | –
29 | CC[C@H]1OC(=O)[C@H](C)[C@@H](O[C@H]2C[C@@](C)(OC)[C@@H](O)[C@H](C)O2)[C@H](C)[C@@H](O[C@@H]2O[C@H](C)C[C@H](N(C)C)[C@H]2O)[C@](C)(O)C[C@@H](C)C(=O)[C@H](C)[C@@H](O)[C@]1(C)O | inactive | –
30 | CC(C)CCO | inactive | –
31 | CC(C)CCCCCCOC(=O)c1ccc(C(=O)OCCCCCCC(C)C)c(C(=O)OCCCCCCC(C)C)c1 | inactive | –
32 | Cc1c(-c2cccnc2)c2ccccc2n1CCCCC(=O)O | inactive | –
33 | CCCCC(CC)COC(=O)c1ccc(C(=O)OCC(CC)CCCC)cc1 (centres undefined) | inactive | –
34 | CCCCCCCCO | – | 25.3 µM (active)
35 | O=C(O)CCN(C1(C(=O)NO)CCCC1)S(=O)(=O)c1ccc(Oc2ccc(F)cc2)cc1 | inactive | –

Target: Transcription factor E2F1 (Homo sapiens) (UniProt Q01094)
Sequence (Q01094 whole entry, looked up): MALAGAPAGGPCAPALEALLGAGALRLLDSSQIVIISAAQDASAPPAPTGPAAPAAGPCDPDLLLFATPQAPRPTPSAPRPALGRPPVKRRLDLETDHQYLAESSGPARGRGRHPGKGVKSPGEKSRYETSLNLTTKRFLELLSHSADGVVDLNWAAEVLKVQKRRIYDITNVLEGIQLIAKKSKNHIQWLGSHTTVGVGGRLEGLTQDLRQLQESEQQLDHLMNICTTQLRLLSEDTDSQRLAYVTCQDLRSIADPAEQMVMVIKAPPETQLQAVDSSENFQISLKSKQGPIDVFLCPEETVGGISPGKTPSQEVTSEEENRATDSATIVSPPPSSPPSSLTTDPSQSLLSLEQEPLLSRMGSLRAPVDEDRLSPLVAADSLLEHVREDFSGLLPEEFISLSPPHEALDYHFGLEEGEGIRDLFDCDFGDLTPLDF
Assay: ATG_E2F_CIS: Attagene CIS-FACTORIAL HepG2 Assay for human E2F Transcription Factor 1 (AID 2282935)
Settings: HepG2 Attagene cis-reporter, E2F reporter RNA transcripts; actives raise or lower the signal
Procedure, shortened: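 In this cis-factorial format, endogenous factor activity drives transfected reporters in HepG2; transcripts collected at 24 h are quantified by fluorescence after RT-PCR and capillary separation.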

Row | SMILES | outcome
36 | Cc1[nH]cnc1C[C@H]1CCc2c(C)c3ccccc3n2C1=O | inactive
37 | CC(C)CCCCCCCOC(=O)CCCCC(=O)OCCCCCCCC(C)C | inactive
38 | O=P(OC(CCl)CCl)(OC(CCl)CCl)OC(CCl)CCl | inactive
39 | CN(C)c1ccc(Cc2ccc(N(C)C)cc2)cc1 | inactive
40 | CC(C)=CCCC(C)=CC=O | inactive
41 | COC(=O)c1ccccc1O | inactive
42 | O=C1CCC(N2C(=O)c3ccccc3C2=O)C(=O)N1 (centres undefined) | inactive
43 | CC(C)CC(C)(O)C#CC(C)(O)CC(C)C (centres undefined) | inactive
44 | CCC(C)(C)C(=O)O[C@H]1C[C@@H](C)C=C2C=C[C@H](C)[C@H](CC[C@@H]3C[C@@H](O)CC(=O)O3)[C@H]21 | inactive
45 | CC(C)(O)c1coc(S(=O)(=O)NC(=O)Nc2c3c(cc4c2CCC4)CCC3)c1 | inactive
46 | O=C(OC[C@H]1O[C@@H](OC(=O)c2cc(O)c(O)c(OC(=O)c3cc(O)c(O)c(O)c3)c2)[C@H](OC(=O)c2cc(O)c(O)c(OC(=O)c3cc(O)c(O)c(O)c3)c2)[C@@H](OC(=O)c2cc(O)c(O)c(OC(=O)c3cc(O)c(O)c(O)c3)c2)[C@@H]1OC(=O)c1cc(O)c(O)c(OC(=O)c2cc(O)c(O)c(O)c2)c1)c1cc(O)c(O)c(OC(=O)c2cc(O)c(O)c(O)c2)c1 | inactive
47 | Cn1cnc([N+](=O)[O-])c1Sc1ncnc2nc[nH]c12 | inactive
48 | O=C(O)CC(O)C(=O)O (centres undefined) | inactive
49 | CC[C@H](C)C(=O)O[C@H]1C[C@@H](C)C=C2C=C[C@H](C)[C@H](CC[C@@H]3C[C@@H](O)CC(=O)O3)[C@H]21 | inactive
50 | O=c1n(CC2CO2)c(=O)n(CC2CO2)c(=O)n1CC1CO1 (centres undefined) | inactive
51 | COCCOc1cc2cc(C(=O)NC3CCN(C(C)C)CC3)n(CC(=O)Nc3ccc(Cl)cn3)c2cn1 | inactive
52 | CC(C)=CCC/C(C)=C/CO | inactive
53 | CCOC(=O)CC(CC(=O)OCC)(OC(C)=O)C(=O)OCC | inactive
54 | Cc1ccc(C)c(O)c1 | inactive
55 | CCCCCCCCCCCCCCCO | inactive
56 | CC[C@H]1OC(=O)[C@H](C)[C@@H](O[C@H]2C[C@@](C)(OC)[C@@H](O)[C@H](C)O2)[C@H](C)[C@@H](O[C@@H]2O[C@H](C)C[C@H](N(C)C)[C@H]2O)[C@](C)(O)C[C@@H](C)C(=O)[C@H](C)[C@@H](O)[C@]1(C)O | inactive
57 | CC(C)CCO | inactive
58 | CC(C)CCCCCCOC(=O)c1ccc(C(=O)OCCCCCCC(C)C)c(C(=O)OCCCCCCC(C)C)c1 | inactive
59 | Cc1c(-c2cccnc2)c2ccccc2n1CCCCC(=O)O | inactive
60 | CCCCC(CC)COC(=O)c1ccc(C(=O)OCC(CC)CCCC)cc1 (centres undefined) | inactive
61 | CCCCCCCCO | inactive
62 | O=C(O)CCN(C1(C(=O)NO)CCCC1)S(=O)(=O)c1ccc(Oc2ccc(F)cc2)cc1 | inactive
63 | COc1cccc(-c2ccc(/C=C\CN3CCCCCC3)cc2Cl)c1 | inactive
64 | CC(C)=CCC/C(C)=C\CO | inactive
